# Screening results as filed in PubChem BioAssay.
# Only some compounds are listed: those with a hit (about 3.6% of all), similar ones and a draw of the others.
# mHTT CaM bind: mHTT-calmodulin interaction abrogation; actives 3.6% (n = 190,000); AlphaScreen His-mHTT/GST-CaM binding, luminescence; P42858; inhibition, % at 15 µM;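 further: 0% = both proteins with DMSO and 100% = one protein alone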
# Target sequence (P42858 whole entry, looked up, stated change not applied): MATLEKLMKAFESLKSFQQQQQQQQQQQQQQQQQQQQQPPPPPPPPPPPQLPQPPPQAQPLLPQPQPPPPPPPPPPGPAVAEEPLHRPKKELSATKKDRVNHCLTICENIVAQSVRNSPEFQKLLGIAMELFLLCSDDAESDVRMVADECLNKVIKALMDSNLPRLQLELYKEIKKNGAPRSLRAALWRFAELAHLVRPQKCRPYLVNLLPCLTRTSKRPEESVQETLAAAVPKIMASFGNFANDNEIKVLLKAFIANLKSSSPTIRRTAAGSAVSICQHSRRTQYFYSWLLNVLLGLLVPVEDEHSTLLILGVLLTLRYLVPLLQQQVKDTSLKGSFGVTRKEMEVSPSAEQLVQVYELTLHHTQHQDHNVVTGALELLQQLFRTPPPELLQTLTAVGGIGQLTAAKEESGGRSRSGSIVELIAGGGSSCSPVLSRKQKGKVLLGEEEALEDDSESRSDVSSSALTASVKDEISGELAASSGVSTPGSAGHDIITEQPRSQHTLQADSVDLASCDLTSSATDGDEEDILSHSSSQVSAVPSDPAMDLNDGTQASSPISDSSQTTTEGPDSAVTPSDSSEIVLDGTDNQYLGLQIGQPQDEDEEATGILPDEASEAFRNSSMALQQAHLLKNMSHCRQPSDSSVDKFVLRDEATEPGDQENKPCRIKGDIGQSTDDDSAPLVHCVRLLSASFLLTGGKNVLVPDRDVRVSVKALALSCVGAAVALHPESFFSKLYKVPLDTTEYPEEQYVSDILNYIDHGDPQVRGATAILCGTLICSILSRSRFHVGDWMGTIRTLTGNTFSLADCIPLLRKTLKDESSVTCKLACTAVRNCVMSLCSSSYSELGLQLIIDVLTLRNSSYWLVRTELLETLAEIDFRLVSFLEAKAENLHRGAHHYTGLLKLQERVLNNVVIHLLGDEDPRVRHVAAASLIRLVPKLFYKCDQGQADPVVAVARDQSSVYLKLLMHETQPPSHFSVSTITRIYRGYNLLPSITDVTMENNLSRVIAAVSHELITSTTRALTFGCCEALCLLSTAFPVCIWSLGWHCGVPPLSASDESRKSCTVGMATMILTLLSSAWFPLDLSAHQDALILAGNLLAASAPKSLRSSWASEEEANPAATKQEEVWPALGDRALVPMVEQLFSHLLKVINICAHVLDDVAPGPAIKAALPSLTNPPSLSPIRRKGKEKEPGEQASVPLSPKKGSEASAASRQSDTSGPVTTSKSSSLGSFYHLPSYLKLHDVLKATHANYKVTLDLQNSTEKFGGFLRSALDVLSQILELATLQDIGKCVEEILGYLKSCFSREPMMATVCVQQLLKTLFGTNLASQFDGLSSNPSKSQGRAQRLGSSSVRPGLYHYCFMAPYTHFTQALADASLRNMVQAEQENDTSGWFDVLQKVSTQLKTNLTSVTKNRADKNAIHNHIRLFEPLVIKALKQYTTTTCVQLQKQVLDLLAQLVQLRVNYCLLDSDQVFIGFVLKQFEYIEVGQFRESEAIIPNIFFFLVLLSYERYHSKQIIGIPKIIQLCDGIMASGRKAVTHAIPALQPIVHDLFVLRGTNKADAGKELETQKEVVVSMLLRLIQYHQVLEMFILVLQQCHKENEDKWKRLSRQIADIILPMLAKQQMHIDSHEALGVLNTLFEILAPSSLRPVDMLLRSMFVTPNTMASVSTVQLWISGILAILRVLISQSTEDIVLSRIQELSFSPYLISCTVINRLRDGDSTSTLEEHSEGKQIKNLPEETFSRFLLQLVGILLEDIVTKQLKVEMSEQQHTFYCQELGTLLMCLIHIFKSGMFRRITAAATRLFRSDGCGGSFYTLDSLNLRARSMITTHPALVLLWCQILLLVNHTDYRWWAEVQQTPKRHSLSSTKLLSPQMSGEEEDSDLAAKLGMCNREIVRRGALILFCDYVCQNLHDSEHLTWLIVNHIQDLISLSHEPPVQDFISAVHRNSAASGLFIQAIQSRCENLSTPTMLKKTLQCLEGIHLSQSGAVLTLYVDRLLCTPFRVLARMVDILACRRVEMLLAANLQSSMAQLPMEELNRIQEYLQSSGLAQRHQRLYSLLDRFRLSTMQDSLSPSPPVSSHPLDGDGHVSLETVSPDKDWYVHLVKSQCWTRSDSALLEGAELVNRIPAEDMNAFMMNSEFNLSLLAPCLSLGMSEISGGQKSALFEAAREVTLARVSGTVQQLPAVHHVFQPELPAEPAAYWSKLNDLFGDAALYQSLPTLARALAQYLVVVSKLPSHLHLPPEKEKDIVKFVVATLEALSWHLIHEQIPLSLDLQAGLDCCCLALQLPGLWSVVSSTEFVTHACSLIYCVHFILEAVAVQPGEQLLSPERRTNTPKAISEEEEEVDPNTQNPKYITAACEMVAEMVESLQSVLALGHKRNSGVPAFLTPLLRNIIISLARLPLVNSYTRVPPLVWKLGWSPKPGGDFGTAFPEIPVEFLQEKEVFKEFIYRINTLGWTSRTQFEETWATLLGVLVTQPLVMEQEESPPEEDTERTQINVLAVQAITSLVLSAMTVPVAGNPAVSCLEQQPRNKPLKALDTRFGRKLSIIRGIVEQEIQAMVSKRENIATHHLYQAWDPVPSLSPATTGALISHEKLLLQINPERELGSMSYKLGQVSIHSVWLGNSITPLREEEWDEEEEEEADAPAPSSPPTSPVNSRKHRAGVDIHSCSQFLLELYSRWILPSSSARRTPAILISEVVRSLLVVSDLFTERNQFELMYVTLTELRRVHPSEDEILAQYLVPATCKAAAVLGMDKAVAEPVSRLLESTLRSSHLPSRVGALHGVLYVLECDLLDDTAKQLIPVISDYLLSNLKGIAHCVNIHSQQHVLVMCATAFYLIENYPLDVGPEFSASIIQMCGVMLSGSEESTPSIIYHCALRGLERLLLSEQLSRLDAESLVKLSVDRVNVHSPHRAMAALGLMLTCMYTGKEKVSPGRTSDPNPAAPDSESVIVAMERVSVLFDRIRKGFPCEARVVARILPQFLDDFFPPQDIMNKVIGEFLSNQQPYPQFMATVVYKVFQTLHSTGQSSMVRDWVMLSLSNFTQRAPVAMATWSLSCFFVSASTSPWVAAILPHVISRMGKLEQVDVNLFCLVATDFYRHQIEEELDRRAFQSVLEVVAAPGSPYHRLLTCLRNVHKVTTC
# Pf apPOL block: Pf-apPOL DNA polymerase inhibition; Recombinant Pf-apPOL, molecular beacon fluorescence, 1.5 h; inhibition, % at 10 µM; actives 0.25% (n = 210,000)
# The depositor's hits bear a star; . = not tested or not shown. No stated cut-off is given here; in the data, active means inhibition above about 50%; inactive means the rest.
SMILES,mHTT CaM bind,Pf apPOL block
COc1cccc(-n2nc(C(=O)N3CCN(c4cccc(Cl)c4)CC3)c3ccccc3c2=O)c1,61*,-2
Cc1ccc(-c2n[nH]c3c2CN(C(=O)c2cccn2C)CC3)cc1,55*,-12
O=C(C[C@H]1C(=O)N(Cc2cccnc2)C[C@@H]1Cc1ccccc1)Nc1ccc(Br)cc1,27,-6
O=C1C(=C(c2ccccc2)c2ccccc2)C(=O)c2ccccc21,61*,-11
Cc1nnc(-c2ccccc2)n1-c1ccc([N+](=O)[O-])cc1,8,-2
O=C(CCC(=O)N1CCN(Cc2ccccc2)CC1)N1CCN(Cc2ccccc2)CC1,-3,3
COc1cc(/C=C2/C(=O)N(c3ccc(C(=O)O)cc3)N=C2C)cc(OC)c1OC,1,0
O=C1Nc2ccccc2CCC1NCc1ccccn1 (configuration not stated),71*,-13
CCOc1ccc(Nc2nc(-c3sc(NC(C)=O)nc3C)cs2)cc1,64*,8
O=C1Nc2ccc(Br)cc2/C1=C/c1ccc(F)cc1,14,0
COc1ccc(C2CC(c3ccc(C)cc3)Nc3ncnn32)c(OC)c1OC (configuration not stated),24,-6
O=C(Nc1ccc(Cl)cc1)c1ccc(-c2cncnc2)nc1,-4,-5
COc1ccc(-c2cc(C(F)(F)F)n3ncc(C(=O)NC4CCCC4)c3n2)cc1,-4,-2
Cc1ccc(C)c(CNC(=O)C2CCCN(c3cn[nH]c(=O)c3)C2)c1 (configuration not stated),-7,1
OCCn1c(-c2ccc(F)cc2)csc1=Nc1cccc(Cl)c1,98*,-2
OC[C@@H]1[C@@H](c2ccccc2)C(c2ccccc2)=NN1c1ccccc1,-21,-4
CC1=CC(=NS(=O)(=O)c2ccc([N+](=O)[O-])cc2)C=C(C)C1=O,67*,1
O=C(c1ccc(OCC2CCN(C(=O)c3ccc(F)c(F)c3)CC2)cc1)N1CCOCC1,-1,1
Cn1nc(-c2ccc(N3CCOCC3)c(NS(C)(=O)=O)c2)c2ccccc2c1=O,-2,3
CCCC(=O)Nc1ccccc1NC(=O)Cc1ccccc1[N+](=O)[O-],-3,2
CC(=O)Nc1ccc(S(=O)(=O)NCCSCc2ccc(Cl)c(Cl)c2)cc1,90*,-10
Oc1ccc(C(c2c[nH]c3ccccc23)c2c[nH]c3ccccc23)cc1O,-4,-4
CCCc1nc2cccnc2n1C1CCN(C(=O)c2ccccc2F)C1 (configuration not stated),2,1
O=C(CSc1n[nH]c(-c2ccccc2)n1)c1ccc(O)cc1O,1,0
Cc1ccc(C(=O)N2CCC(COc3ccc(C(=O)N4CCCCC4)cc3)CC2)s1,-3,-5
SMILES,mHTT CaM bind,Pf apPOL block
COc1ccccc1N1CCN(CC(O)COc2ccc(Cl)cc2C)CC1 (configuration not stated),75*,21
CCOc1ccc(Nc2nc(-c3ccccn3)cs2)cc1,99*,-3
Nc1ccccc1NCCOc1ccccc1,79*,2
CCCCNC(=O)N1CCNC1=O,-2,.
O=C(O)c1ccnc(-c2cc(C(=O)O)ccn2)c1,.,-23
CC(Nc1cc(N2CCN(C(=O)c3cccs3)CC2)ccc1[N+](=O)[O-])c1ccccc1 (configuration not stated),35,3
COc1cc(NC(=O)N2c3ccccc3Sc3ccccc32)cc(OC)c1,1,-8
Cc1nn(C)cc1NC(=S)N1CCSCC1,-3,.
Cc1cccc(Cl)c1CNC(=O)c1c(C)noc1-c1cccnc1,-5,-2
COc1cc(NC(=O)C2CC(c3ccccc3F)=NO2)cc(OC)c1OC (configuration not stated),-3,0
O=C(O)CCC(C(=O)O)N1C(=O)C(=Cc2ccco2)SC1=S (configuration not stated),1,41
COc1ccccc1CN1COc2ccc3c(c2C1)OC(=Cc1ccco1)C3=O,18,-20
COc1ccccc1CN1COc2ccc3c(c2C1)OC(=Cc1cc(OC)c(OC)c(OC)c1)C3=O,8,-17
Cc1cccc(C(=O)N2CCC(=O)N([C@H](COCc3cccc(Cl)c3)Cc3ccccc3)CC2)c1,99*,1
